Source: PubChem (National Center for Advancing Translational Sciences (NCATS))
Only some compounds are listed: those with a hit (about 9% of all), similar ones and a draw of the others.
ALOX12 inh: inhibitors of human 12S-lipoxygenase ALOX12; 580,000 tested, 1.1% active; purified 12hLO, xylenol orange hydroperoxide absorbance; Potency, µM (series often up to 108 µM), hits mostly inhibitors; P18054
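Purified human 12hLO at 150 nM in 25 mM Hepes, 0.01% Triton X-100, pH 7.0, preincubated 15 min at room temperature with compound. Reaction started with 40 uM arachidonic acid, 30 min at room temperature. Hydroperoxide measured by Fe-xylenol orange, 573/405 nm absorbance ratio.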
HP1b chromo inh: blocks HP1-beta chromodomain binding to methylated histone tails; P83916; AlphaScreen HP1-beta / biotin-H3K9me3 peptide binding; Potency, µM (titrated, usually from 114 µM), most hits filed as inhibitors; 390,000 tested, 0.56% active; AID 540317; also: nearly all actives have a fitted effect of over 70% in size
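HP1-beta protein (50 nM final) preincubated 30 min at room temperature with biotinylated H3(1-18)K9me3 peptide (50 nM) in PBS pH 7.4, 0.01% Tween-20, then compound added for 30 min. AlphaScreen streptavidin donor/nickel chelate acceptor beads (10 ug/mL final), 30 min dark, luminescence read.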
JMJD2A Tudor: inhibitors of human JMJD2A Tudor domain; O75164; AlphaScreen JMJD2A-Tudor / H3K4me3 peptide binding; Potency, µM (top dose mostly 114 µM), actives largely listed as inhibitors; 390,000 tested, 4.4% active; AID 504339; also: nearly all actives have a fitted effect of over 50% in size
G9a block: G9a (human) methyltransferase inhibition; 350,000 tested, 8.8% active; AID 504332; Potency, µM (titrated, usually from 102 µM), actives largely listed as inhibitors; G9a H3K9 monomethylation, AlphaScreen, 2 h; also: nearly all actives have a fitted effect of over 75% in size
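Methyltransferase reactions run at room temperature for 2 h (20 nM enzyme, 500 nM biotin-H3K9 peptide, 20 uM SAM) after a 15 min compound preincubation; product detected by AlphaScreen beads and anti-H3K9me1 antibody.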
PLK1 PBD block: PLK1 (human) polo-box domain binding inhibition. P53350. Plk1 PBD binding of FITC phosphopeptide, fluorescence polarization. Potency, µM, usual class: inhibitors. 360,000 tested, 2.8% active. AID 720504; also: series mostly up to about 57 µM; nearly all actives have a fitted effect of over 65% in size
BAZ2B inh: inhibitors of human BAZ2B bromodomain | Potency, µM (series often up to 114 µM), hits mostly inhibitors | AID 504333 | AlphaScreen BAZ2B-H3K14Ac peptide displacement | 360,000 tested, 4.4% active; also: nearly all actives have a fitted effect of over 60% in size
Target sequence (Q9UIF8 whole entry, looked up): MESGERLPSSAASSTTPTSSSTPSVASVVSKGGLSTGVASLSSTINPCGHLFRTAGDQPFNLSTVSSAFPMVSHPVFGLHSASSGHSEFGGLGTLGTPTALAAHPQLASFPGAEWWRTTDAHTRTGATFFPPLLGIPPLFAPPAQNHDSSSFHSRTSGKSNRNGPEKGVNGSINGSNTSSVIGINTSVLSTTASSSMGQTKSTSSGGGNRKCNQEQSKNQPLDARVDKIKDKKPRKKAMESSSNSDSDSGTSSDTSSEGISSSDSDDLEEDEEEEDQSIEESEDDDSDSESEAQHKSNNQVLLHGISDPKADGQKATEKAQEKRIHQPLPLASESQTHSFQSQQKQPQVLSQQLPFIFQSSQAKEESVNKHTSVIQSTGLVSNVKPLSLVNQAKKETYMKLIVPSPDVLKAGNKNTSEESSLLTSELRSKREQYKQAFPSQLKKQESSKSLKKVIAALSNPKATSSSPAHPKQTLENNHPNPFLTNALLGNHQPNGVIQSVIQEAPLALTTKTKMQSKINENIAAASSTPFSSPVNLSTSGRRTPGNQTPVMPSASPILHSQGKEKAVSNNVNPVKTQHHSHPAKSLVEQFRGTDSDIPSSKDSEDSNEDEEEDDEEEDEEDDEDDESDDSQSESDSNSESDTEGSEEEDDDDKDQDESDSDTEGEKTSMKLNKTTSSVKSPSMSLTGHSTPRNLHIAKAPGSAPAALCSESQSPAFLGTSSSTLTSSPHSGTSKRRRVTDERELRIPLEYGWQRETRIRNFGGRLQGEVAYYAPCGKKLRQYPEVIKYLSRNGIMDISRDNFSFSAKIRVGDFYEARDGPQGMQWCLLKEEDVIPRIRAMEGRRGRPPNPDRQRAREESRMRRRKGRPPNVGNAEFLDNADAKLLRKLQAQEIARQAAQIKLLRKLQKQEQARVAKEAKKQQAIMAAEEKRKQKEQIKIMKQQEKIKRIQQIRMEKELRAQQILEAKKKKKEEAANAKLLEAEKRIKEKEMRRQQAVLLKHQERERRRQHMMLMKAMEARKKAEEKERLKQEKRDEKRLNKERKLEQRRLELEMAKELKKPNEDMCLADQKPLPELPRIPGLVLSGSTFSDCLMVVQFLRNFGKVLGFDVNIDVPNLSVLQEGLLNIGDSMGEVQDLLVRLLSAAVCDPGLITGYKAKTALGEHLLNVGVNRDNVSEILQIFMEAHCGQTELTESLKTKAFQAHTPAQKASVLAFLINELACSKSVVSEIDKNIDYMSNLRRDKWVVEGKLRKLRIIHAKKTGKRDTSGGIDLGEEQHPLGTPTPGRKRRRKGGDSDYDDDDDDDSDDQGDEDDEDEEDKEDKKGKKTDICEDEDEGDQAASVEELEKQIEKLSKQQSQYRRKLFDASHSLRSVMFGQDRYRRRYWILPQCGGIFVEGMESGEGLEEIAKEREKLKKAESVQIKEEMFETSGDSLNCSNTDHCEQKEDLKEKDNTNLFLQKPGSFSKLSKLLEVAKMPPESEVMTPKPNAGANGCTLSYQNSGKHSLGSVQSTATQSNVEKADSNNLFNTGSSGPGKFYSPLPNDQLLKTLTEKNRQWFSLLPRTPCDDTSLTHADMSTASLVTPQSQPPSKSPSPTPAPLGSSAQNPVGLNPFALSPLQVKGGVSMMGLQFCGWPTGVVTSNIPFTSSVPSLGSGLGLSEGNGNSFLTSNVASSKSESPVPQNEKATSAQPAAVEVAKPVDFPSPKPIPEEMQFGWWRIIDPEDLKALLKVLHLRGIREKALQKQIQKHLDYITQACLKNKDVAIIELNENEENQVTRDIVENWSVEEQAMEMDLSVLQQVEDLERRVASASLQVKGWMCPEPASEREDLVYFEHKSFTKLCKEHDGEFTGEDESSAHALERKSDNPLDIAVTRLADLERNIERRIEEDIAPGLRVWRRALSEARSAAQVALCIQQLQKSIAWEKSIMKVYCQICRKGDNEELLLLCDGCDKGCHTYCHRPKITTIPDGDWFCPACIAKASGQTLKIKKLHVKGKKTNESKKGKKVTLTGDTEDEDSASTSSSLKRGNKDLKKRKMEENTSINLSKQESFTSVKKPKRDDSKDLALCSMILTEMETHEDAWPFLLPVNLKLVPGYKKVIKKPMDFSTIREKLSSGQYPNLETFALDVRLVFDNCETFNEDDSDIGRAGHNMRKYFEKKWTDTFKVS
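BAZ2B (50 nM) with biotin-H3(5-23)K14Ac peptide (50 nM) in PBS pH 7.4, 0.01% Tween-20, preformed 30 min, then compound 30 min at room temperature; top concentration 110uM. AlphaScreen streptavidin donor/nickel chelate acceptor beads (10 ug/mL final), 20 min dark, signal read.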
A number is an active result; - = inactive; ? = inconclusive; . = no result given; ! = not confirmed by another sample; [ ] = remark or other dose. Calls follow the shape of the dose curve; as a rule, active = well fitted curve in the direction sought with a large enough effect; inconclusive = small, poorly fitted or top-dose-only effect, or another doubt; inactive = no such curve, though single readings can be large; an effect the other way counts as inactive or inconclusive.

SMILES | ALOX12 inh | HP1b chromo inh | JMJD2A Tudor | G9a block | PLK1 PBD block | BAZ2B inh
CC(=O)Nc1ccc(S(=O)(=O)N2CCN(c3ccc(C(C)=O)cc3)CC2)cc1 | - | . | . | . | . | .
Cc1ccc(-c2csc(Nc3ccc(S(N)(=O)=O)cc3)n2)o1 | ? | ? | 56µM | 4.5µM | ? | 45µM
FC(F)(F)c1ccc2c(c1)n(Cc1ccccc1)c1[n+]2CCCCC1 | ? | - | ? | 28µM | - | ?
CCn1c(CC(=O)Nc2ccccc2C)nnc1SCC(=O)NC1CCCC1 | - | - | - | ? | - | -
COC(=O)CSc1nsc(SCC(=O)OC)n1 | - | - | - | - | - | -
CC(C)NC[C@H](O)c1ccc(O)c(O)c1 | ? | - | - | 8.9µM! | - | -
Cn1c(=O)c2c(nc(SCCN3CCOCC3)n2Cc2ccc(Cl)cc2)n(C)c1=O | - | - | - | . | - | .
CC(=O)c1cccc(N=Nc2c(C)[nH]c3ccccc23)c1 | - | - | ? | 10µM | - | 35.5µM
COc1ccc(S(=O)(=O)Nc2ccc(Oc3ncccn3)c(Cl)c2)cc1 | - | ? | -[11.4 µM] | - | 5.3µM | -
CC1Oc2ccccc2N(Cc2ccccc2Cl)C1=O (stereo not given) | - | - | - | - | - | -
COc1ccc(NC(=O)c2ccc(C#N)cc2)cc1NS(=O)(=O)c1ccc(F)cc1 | - | - | - | 8.9µM | - | -
CCN1CCN(C(=O)Nc2cccc3ccccc23)CC1 | - | - | - | 40µM | - | ?
CCCNc1nc2ccccc2c(=O)[nH]1 | - | - | - | - | - | -
CCN1CCN(C(=S)Nc2ccc3nc4n(c(=O)c3c2)CCCCC4)CC1 | - | - | - | 44.7µM | - | -
CCCNC(=O)c1ccc(Cn2c(=S)[nH]c3c([nH]c4ccc(OC)cc43)c2=O)cc1 | - | - | ? | - | - | -
CN1C2=CC=CC=CC2=[N+](C)C12C=CC(=[N+]([O-])[O-])C=C2[N+](=O)[O-] (stereo not given) | - | ? | - | 32µM | - | 35µM
OC[C@@H]1CN(Cc2cccnc2)C[C@H](n2cnc3c(N4CCOCC4)ncnc32)O1 | - | . | . | . | - | .
COC(=O)Cc1ccc(OC(=O)CCS(=O)(=O)c2ccc(Cl)cc2)cc1 | - | - | - | -[12.7 µM] | - | -
CC1Cc2ccccc2N1C(=O)COC(=O)c1ccco1 (stereo not given) | - | . | . | . | - | .
Cc1ccc(CC(=O)Nc2cc(C)ccn2)cc1 | - | - | - | - | - | -
Cc1csc(NC(=O)[C@@H]2C[C@@H](c3ccc(F)cc3)N([S+](=O)([O-])c3cccnc3)C2)n1 | - | . | . | . | . | .
COC(=O)c1ccc(COc2ccc(/C=N/Nc3cccc(C(=O)O)c3)cc2)cc1 | ? | ? | 56µM | 8.9µM | ? | ?
CC(C)Cn1c(-c2csc(C(C)C)c2)n[nH]c1=S | 40µM | - | ? | 5µM | - | -
CCCn1c(N)c(N(CCOC)C(=O)c2ccc(C#N)cc2)c(=O)[nH]c1=O | - | - | - | 71µM | - | -
COc1cc(OC)c2ccc(=O)oc2c1C(CCN1CCCC1)c1ccc(N(C)C)cc1 (stereo not given) | - | - | 56µM | - | - | 40µM
SMILES | ALOX12 inh | HP1b chromo inh | JMJD2A Tudor | G9a block | PLK1 PBD block | BAZ2B inh
O=[N+]([O-])c1cccc(/C=N/n2c(-c3cccnc3)n[nH]c2=S)c1 | ? | ? | 4µM | 1.8µM | - | -
CC1CCN(CCOc2ccc(C(=O)c3ccccc3)cc2)CC1 | ? | - | ? | 7.1µM | - | ?
Cc1ncc(CO)c(/C=N/N=C/c2ccccc2O)c1O | - | - | ? | - | - | ?
COc1ccc(NS(=O)(=O)c2cccc(C(=O)NNC(=O)NCCCl)c2)cc1 | - | - | - | 50.1µM | - | -
COc1ccccc1N1CCN(Cc2cc(=O)c(OCC(=O)NC(C)C)co2)CC1 | - | - | ? | - | 9.5µM | -
CCOc1ccc2c(c1)-c1c(ssc1=S)C(C)(C)N2 | . | ? | 25µM | 10µM | - | 10µM
CC12CCC(C(=O)N(CCCCN3CCN(Cc4ccccc4)CC3)C1=O)C2(C)C (stereo not given) | ? | - | ? | 56µM | - | -
FC(F)(F)c1ccccc1NC(=S)NN=C1CCCCCC1 | ? | - | 50µM | 8.9µM | - | 50µM
CC1CN(CCc2ccccc2)c2nc3c(c(=O)[nH]c(=O)n3C)n2C1 (stereo not given) | - | - | - | - | - | -
Cc1cc(NC(=O)CSc2nnnn2-c2ccccc2)no1 | - | - | - | - | - | -
COc1ccc(-c2sc(Nc3ccccc3)n[n+]2-c2ccc(F)cc2)c(OC)c1OC | ? | - | - | ? | - | -
COc1ccccc1CNCC(=O)Nc1ccc(N(C)C)cc1 | - | - | 4µM | -[2.33 µM] | 27µM | 50µM
Cc1onc(-c2ccccc2)c1C(=O)NC(=S)NNC(=O)c1cc(-c2ccc(F)cc2)n[nH]1 | 45µM | - | - | 50µM | - | -
O=C1OCC2(CCN(Cc3c[nH]c4ccccc34)C2)N1Cc1ccccc1 (stereo not given) | 50µM | . | . | . | . | .
CC(C)(C)c1ccc(S(=O)(=O)NCc2ccccn2)cc1 | - | - | - | -[12.7 µM] | - | -
CCOc1ccc(NC(=O)c2c(NCc3sccc3C)sc3c2CCCCC3)cc1 | ? | - | ? | 8.91µM | . | -
CC(=O)Nc1ccc2c(COC(=O)[C@@H](NS(=O)(=O)c3ccc(C)cc3)C(C)C)cc(=O)oc2c1 | - | - | - | . | - | .
COc1c(F)cccc1C(=O)N1CCc2onc(-c3ccccc3F)c2C1 | - | . | . | . | . | .
Cc1ccc(C)n1-c1cc(S(=O)(=O)N2CCOCC2)ccc1N1CCCC1 | ? | - | 79µM | ? | - | -
COc1ccc(OCc2cc(C(=O)NCC3CCCCO3)no2)c(Cl)c1 (stereo not given) | - | - | ? | - | 30µM | -
Cc1c(C(=O)Nc2cc(S(=O)(=O)N3CCOCC3)ccc2N2CCOCC2)oc2ccccc12 | - | - | - | ? | - | -
CCOc1ccc(C2Cn3nnc(-c4nc(-c5ccc(C(F)(F)F)cc5)no4)c3CO2)cc1 (stereo not given) | - | . | . | . | . | .
Oc1ccc(C[C@H]2CNCCN2CCc2cccc(F)c2)cc1 | - | - | - | -[2.33 µM] | - | -
O=C(NC(=S)Nc1ccc2nc[nH]c2c1)c1ccccc1 | - | - | - | 50µM | - | -
Cc1csc(NC(=O)C(Cc2ccccc2)n2cccc2)n1 (stereo not given) | - | - | ? | 45µM | - | ?
SMILES | ALOX12 inh | HP1b chromo inh | JMJD2A Tudor | G9a block | PLK1 PBD block | BAZ2B inh
O=C(CN1CCC(O)(c2cccc(F)c2)CC1)NCCc1c[nH]c2ccccc12 | - | - | - | -[12.7 µM] | - | -
COC(=O)[C@H]1C[C@@H]1[C@H](NC(=O)[C@H]1C[C@@H]1[C@H](NC(=O)OCc1ccccc1)c1ccccc1)c1ccccc1 | - | - | - | 45µM | - | -
COc1ccc(C2NC(=S)NC(C)=C2C(=O)c2ccccc2)cc1OC (stereo not given) | ? | - | - | - | - | -
COc1cc(O)c(C(CCN2CCCC(C)C2)c2ccc3c(c2)OCO3)c(OC)c1 (stereo not given) | - | - | - | -[12.7 µM] | - | -
COc1ccc(N=C2SCC(c3ccc(C)cc3)=NN2CCO)cc1 | ? | - | - | 50.1µM | - | ?
COC(=O)C1=C(C)N(c2ccc(C)c(C)c2)/C(=C/c2cccs2)C1=O | - | - | - | - | - | -
